This passage reports inhibition of viability results from PubChem BioAssay.

Calls of active or inactive are those of the source.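 The calls were made as follows: active = compounds that lower survival of HCT116 colon cancer cells in the luminescence readout, no numeric limit stated; inactive = the rest.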

The experiment in a line: HCT116 colon cancer cell growth inhibition, primary screen, CellTiter-Glo luminescence, NPC library (AID 1117342). The settings on record: at 20 µM (top of the series). Background: In ATP-based viability assays light output follows the ATP content of the culture.
Consider `COCCCOc1ccnc(CS(=O)c2nc3ccccc3[nH]2)c1C` (stereo unspecified), for which the inhibition of viability was 20.2% (inactive). For `N=c1nc(N2CCCCC2)cc(N)n1O` the value was 10.8% (inactive). The figure for `Cc1ccc(-n2nc(C(C)(C)C)cc2NC(=O)Nc2ccc(OCCN3CCOCC3)c3ccccc23)cc1` is 66.5% (active); for `CC(C)CCCC(C)NCCC(C)C` (stereo unspecified) it is -0.4% (inactive).

As for `CC(C)NCC(O)COc1cccc2[nH]ccc12` (stereo unspecified), the inhibition of viability is -13.4% (inactive).

In the case of `COc1ccccc1N1CCN(CCCCNC(=O)c2ccc(-c3ccc(C(C)=O)cc3)cc2)CC1`, the inhibition of viability was 51.4% (active). The figure for `CCn1cc(C(=O)O)c(=O)c2ccc(C)nc21` is 10.9% (inactive); for `CN(C)C(=O)C(CCN1CCC(O)(c2ccc(Cl)cc2)CC1)(c1ccccc1)c1ccccc1` it is 90.6% (active); for `Cc1cc(NS(=O)(=O)c2ccc(N)cc2)no1` it is -6.5% (inactive). On to `CC(C)(C)NC(=O)[C@@H]1C[C@@H]2CCCC[C@H]2CN1C[C@@H](O)[C@H](Cc1ccccc1)NC(=O)[C@H](CC(N)=O)NC(=O)c1ccc2ccccc2n1`, for which the inhibition of viability is 74% (active).

`CCCC(CCC)C(=O)O`: the inhibition of viability was 20.8% (inactive). Regarding `O=C1CN(/N=C/c2ccc([N+](=O)[O-])o2)C(=O)N1`, the inhibition of viability is 18.2% (inactive). On to `COc1cc(Cc2cnc(N)nc2N)cc(OC)c1OC`, for which the inhibition of viability was 28.8% (inactive). Take `COC(=O)C1=C(C)NC(C)=C(C(=O)OCCN(C)Cc2ccccc2)C1c1cccc([N+](=O)[O-])c1` (stereo unspecified): the inhibition of viability is 104% (active). Consider `C[C@@H](C1=C(CCN(C)C)Cc2ccccc21)c1ccccn1`, for which the inhibition of viability is -11.9% (inactive).

In the case of `Cc1cc(-n2nc3ccc(Cl)cc3n2)c(O)c(C(C)(C)C)c1`, the inhibition of viability is 22.8% (inactive).
